Compound activity (PubChem)
MCL1-BIM inh – inhibitors of MCL1 binding to BIM-BH3, primary screen, biochemical, fluorescence polarization. Induced myeloid leukemia cell differentiation protein Mcl-1 (Homo sapiens), Q07820. GST-MCL1 / FITC-Bim-BH3 fluorescence polarization. inhibition, % at 10.9 µM. 320,000 tested, 0.68% active. AID 2057, 2009;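 active = inhibition above the mean inhibition of all tested compounds plus 3 SD, set per campaign, cut at about 40% in these data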;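 note: higher means more loss of mP so more displacement of Bim peptide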
MEX-5 binding – MEX-5 zinc finger RNA-binding disruptors – biochemical, C. elegans, fluorescence polarization, MLPCN library, primary screen; Zinc finger protein mex-5 (Caenorhabditis elegans), Q9XUB2; MEX-5/FITC-TCR2 RNA binding; active compounds read low; activity score (negative = inhibition of binding), % at 10 µM; 300,000 tested, 0.38% active;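 active = inhibition past about -25% in most replicates, and total fluorescence under double the plate's negative control median, limit read from the data; inconclusive = replicates evenly split on the limit, or fluorescence at least double controls; inactive = too little inhibition in most replicates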
Target sequence (Q9XUB2 whole entry, looked up): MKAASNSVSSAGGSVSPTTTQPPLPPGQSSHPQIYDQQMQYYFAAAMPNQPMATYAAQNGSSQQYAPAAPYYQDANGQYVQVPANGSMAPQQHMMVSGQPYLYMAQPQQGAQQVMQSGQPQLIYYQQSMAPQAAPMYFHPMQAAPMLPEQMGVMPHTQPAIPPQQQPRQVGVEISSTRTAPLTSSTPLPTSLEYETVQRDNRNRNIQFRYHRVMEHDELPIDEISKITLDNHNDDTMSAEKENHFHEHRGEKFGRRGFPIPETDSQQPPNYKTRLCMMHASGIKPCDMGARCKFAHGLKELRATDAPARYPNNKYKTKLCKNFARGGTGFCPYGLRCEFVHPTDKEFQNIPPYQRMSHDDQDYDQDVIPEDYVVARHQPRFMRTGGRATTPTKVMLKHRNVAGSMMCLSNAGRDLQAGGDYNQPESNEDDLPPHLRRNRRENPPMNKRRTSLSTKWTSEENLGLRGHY
Bcl-xL primary – inhibitors of human Bcl-xL, primary screen, biochemical, fluorescence polarization, HTS | inhibition, % at 10.9 µM | AID 2129, 2009 | GST-Bcl-xL / FITC-Bim BH3 peptide fluorescence polarization | 320,000 tested, 0.7% active;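 active = inhibition above the mean of all tested compounds plus 3 SD, cutoff set per campaign, cut at about 30% in these data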;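 note: inhibitors lower millipolarization by displacing the labeled peptide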
eLon inh – inhibitors of E. coli Lon protease, primary screen, biochemical, fluorescence polarization. P0A9M0. 360,000 tested, 0.42% active. inhibition, % at 7.94 µM. purified E. coli Lon protease. AID 602123, 2011; in the data active = inhibition above about 13%, passing the limit was not always enough
EBV gp42 block – Epstein-Barr virus gp42 inhibitors, primary screen, biochemical, uHTS, fluorescence polarization; Fluorescence polarization binding assay, mP read-out; inhibition, % (tested at 21.74 µM); 220,000 tested, 0.42% active; in the data active = inhibition above about 50%
Target sequence (Q1HVG2 whole entry, looked up): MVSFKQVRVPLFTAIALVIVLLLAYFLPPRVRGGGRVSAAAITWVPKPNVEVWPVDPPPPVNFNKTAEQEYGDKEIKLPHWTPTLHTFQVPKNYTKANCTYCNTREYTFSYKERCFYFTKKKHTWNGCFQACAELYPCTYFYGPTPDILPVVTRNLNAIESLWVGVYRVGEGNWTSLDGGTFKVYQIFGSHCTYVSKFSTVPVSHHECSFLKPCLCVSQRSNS
GLD-1 RNA inh – GLD-1/TGE RNA complex disruptors, primary screen, biochemical, fluorescence polarization. Female germline-specific tumor suppressor gld-1 (Caenorhabditis elegans), Q17339. inhibition, % at 5.96 µM. 320,000 tested, 0.44% active. purified GLD-1 + fluorescein TGE RNA;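 active = percent inhibition above a per-plate cutoff, the plate mean of test compounds plus 3 SD, cut at about 30% in these data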
Each line names hits and unclear results; the compound was inactive in the other large screens. A selection: hits, their analogues and other compounds. The true share with any hit is near 1.4%.

Cc1ccc(N2C(=O)NC(=O)/C(=C\c3cc(C)n(-c4cc(C(=O)O)cc(C(=O)O)c4)c3C)C2=O)cc1	none (no result: EBV gp42 block)
COCCCNC(=O)c1c(N)n(Cc2ccco2)c2nc3ccccc3nc12	MCL1-BIM inh 54, Bcl-xL primary 49, GLD-1 RNA inh 47
O=C(N/N=C/c1c(O)n(-c2ccccc2)c(=S)[nH]c1=O)c1ccccc1	none
Cc1nn(Cc2ccccc2)c(Cl)c1C(=O)O	none
CCn1nc(-c2ccccc2)nc2c(=O)n(C)c(=O)nc1-2	MCL1-BIM inh 148, MEX-5 binding inconclusive, Bcl-xL primary 136, eLon inh 83, EBV gp42 block 98, GLD-1 RNA inh 128
COC(=O)C1=COC(C)C2CN3CCc4c([nH]c5cc(OC)ccc45)C3CC12 (stereo not given)	none (no result: MCL1-BIM inh, MEX-5 binding, Bcl-xL primary, EBV gp42 block, GLD-1 RNA inh)
COc1cc(O)c(C(=O)O)c(-c2cc(O)c(O)cc2C)c1	MEX-5 binding -62
Cc1cccc(-n2c(O)c(/C=N/Nc3nc4c(c(=O)n(C)c(=O)n4C)n3C)c(=O)[nH]c2=S)c1	MEX-5 binding -47
O=C(Cn1cc(C=C2C(=O)NC(=O)NC2=O)c2ccccc21)NCC1CCCO1 (stereo not given)	MEX-5 binding -36 (no result: EBV gp42 block)
Fc1cccc(C2NCCc3[nH]cnc32)c1 (stereo not given)	none
C=CCn1cc(C=C2C(=O)NC(=O)NC2=O)c2ccccc21	MEX-5 binding -37 (no result: EBV gp42 block)
CCOC(=O)c1c(/N=C/c2c(O)n(-c3ccccc3F)c(=S)[nH]c2=O)sc2c1CCCC2	EBV gp42 block 130
COc1ccccc1[As](=O)(O)CC(O)COc1ccc(Cl)cc1Cl (stereo not given)	none (no result: eLon inh)
COC(=O)C1C=C2c3cccc4[nH]cc(c34)CC2N(C)C1 (stereo not given)	EBV gp42 block 114 (no result: MCL1-BIM inh, MEX-5 binding, Bcl-xL primary, eLon inh, GLD-1 RNA inh)
CN1/C(=C\C=C2C(=O)NC(=O)NC2=O)C(C)(C)c2ccccc21	MEX-5 binding -86
CN1C(=O)/C(=C/C=C/c2ccco2)C(=O)NC1=S	MEX-5 binding -80
CN1/C(=C\C=Nc2ccccc2)C(C)(C)c2ccccc21	none
O=C1NC(=O)N(c2ccccc2)C(=O)/C1=C/C=C/c1ccco1	none
O=c1[nH]c(=O)n(CCc2ccc(F)cc2)c(O)c1C=NCCCn1ccnc1	MEX-5 binding -40
Cc1nonc1OCCNCCNc1ccc([N+](=O)[O-])c2cccnc12	MEX-5 binding -27
COc1ccccc1-n1c(O)c(/C=C2\C=Nc3ccccc32)c(=O)[nH]c1=O	MEX-5 binding -35 (no result: EBV gp42 block)
CCOC(=O)c1c(/N=C/c2c(O)n(-c3ccc(F)cc3)c(=S)[nH]c2=O)sc2c1CCCC2	EBV gp42 block 56
CNCC(O)c1cc(OCc2ccccc2)c(OCc2ccccc2)cc1F (stereo not given)	none (no result: EBV gp42 block)
O=C(O)Cn1cc(C=C2C(=O)NC(=O)NC2=O)c2ccccc21	none (no result: EBV gp42 block)
CCN(CC)C(=O)Cn1cc(/C=C2\C(=O)NC(=O)N(c3ccccc3F)C2=O)c2ccccc21	MEX-5 binding -64 (no result: EBV gp42 block)
O=C1NC(=O)C2(Cc3ccccc3N3CCCC32)C(=O)N1 (stereo not given)	Bcl-xL primary 37
O=C(N/N=C/c1c(O)n(C2CC2)c(=S)[nH]c1=O)c1ccccc1O	MEX-5 binding -60
O=C(O)Cn1cc(/C=C2\C(=O)NC(=O)N(c3ccc(Cl)cc3)C2=O)c2ccccc21	MEX-5 binding inconclusive (no result: EBV gp42 block)
Cc1cccc(N2C(=O)NC(=O)/C(=C/c3ccc([N+](=O)[O-])o3)C2=O)c1	MCL1-BIM inh 48, Bcl-xL primary 33 (no result: MEX-5 binding, eLon inh)
S=P1(Oc2ccccc2)Nc2ccccc2N1	none (no result: MCL1-BIM inh, MEX-5 binding, Bcl-xL primary, EBV gp42 block, GLD-1 RNA inh)
CC[C@@H](CO)NC(=O)[C@@H]1C=C2c3cccc4[nH]cc(c34)C[C@H]2N(C)C1	none (no result: MCL1-BIM inh, MEX-5 binding, Bcl-xL primary, EBV gp42 block, GLD-1 RNA inh)
Cc1csc(=N)n1Cc1ccccc1	none
Cc1ccccc1-n1c(O)c(/C=N/Nc2nc3c(c(=O)n(C)c(=O)n3C)n2C)c(=O)[nH]c1=S	none
CC(=O)NCC1=C(c2cccc3ccccc23)C[C@@H]2CC[C@H]1N2Cc1ccco1	none (no result: MCL1-BIM inh, MEX-5 binding, Bcl-xL primary, EBV gp42 block, GLD-1 RNA inh)
Cc1ccccc1-n1c(O)c(/C=N/NC(=O)c2ccccc2O)c(=O)[nH]c1=S	MEX-5 binding -29
CCCCn1c(O)c(C(=O)/C=C/c2ccc3c(c2)OCO3)c(=O)[nH]c1=O	MEX-5 binding -36
O=C(O)CCC(=O)NCCC1=c2ccccc2=N/C1=C\c1c(O)n(Cc2ccc(F)cc2)c(=S)[nH]c1=O	EBV gp42 block 82
CCCCCCn1c(O)c(C=Nc2ccccc2N2CCOCC2)c(=O)[nH]c1=S	MEX-5 binding -31
Cc1cccc(N2C(=O)NC(=O)/C(=C\C=C\c3ccco3)C2=O)c1	none
O=C1NC(=O)C(=Cc2ccc3c(c2)OCO3)C(=O)N1	none (no result: eLon inh)
c1ccc2c(c1)[IH]c1ccccc1-2	none (no result: MCL1-BIM inh, MEX-5 binding, Bcl-xL primary, EBV gp42 block, GLD-1 RNA inh)
CCCCn1c(O)c(C=NCc2ccc3c(c2)OCO3)c(=O)[nH]c1=O	none
CCCC(C)C1(CC)C(=O)NC(=O)N=C1N (stereo not given)	none
CC(C)(C)n1c(O)c(C=Nc2ccc3c(c2)CCC3)c(=O)[nH]c1=O	none
CCN(CC)c1ccc(N=Cc2c(O)n(CCc3ccc(OC)c(OC)c3)c(=O)[nH]c2=O)cc1	EBV gp42 block 83
CC(C)C[C@H]1COc2cc(N3CCN(C)CC3)ccc2S(=O)(=O)N1	none (no result: MCL1-BIM inh, MEX-5 binding, Bcl-xL primary, EBV gp42 block, GLD-1 RNA inh)
CC1CCCN(c2ccc(C(=O)N3CCC4(CC3)OCCO4)cc2[N+](=O)[O-])C1 (stereo not given)	none
O=C1NC(=O)C(=Cc2cn(CCOc3ccc4c(c3)OCO4)c3ccccc23)C(=O)N1	MEX-5 binding -55
CCc1ccc(N2C(=O)NC(=O)/C(=C\c3cccn3CCOc3ccc(C(C)C)cc3)C2=O)cc1	MEX-5 binding -36
COc1ccc2c(c1)c(C(=O)O)c(C)n2CC(C)C	none
Cc1ccc(N2C(=O)NC(=O)/C(=C\c3cc(C)n(-c4ccc(C(=O)O)cc4)c3C)C2=O)cc1	MEX-5 binding -35 (no result: EBV gp42 block)
COc1ccc(/C=C2/C(=O)NC(=O)N(Cc3ccco3)C2=O)cc1	MEX-5 binding -81 (no result: eLon inh)
COc1ccc(N/N=C/c2c(O)n(-c3cccc(C)c3)c(=O)[nH]c2=O)cc1	Bcl-xL primary 40
Oc1ccc(C[C@H]2NCCc3cc(O)c(O)cc32)cc1O	MEX-5 binding -81 (no result: MCL1-BIM inh, Bcl-xL primary, EBV gp42 block, GLD-1 RNA inh)
CC(Cc1ccc(O)cc1)NCC(O)c1cc(O)cc(O)c1 (stereo not given)	none
Cc1cccc(-n2c(O)c(C)c(=O)[nH]c2=S)c1	none (no result: MCL1-BIM inh, Bcl-xL primary, GLD-1 RNA inh)
